Inconclusive results are not listed. Active and inactive are the calls of the source. Calls follow the shape of the dose curve; as a rule, active = well fitted inhibition curve with a large enough effect; inconclusive = small, poorly fitted or top-dose-only effect; inactive = flat fitted curve, though single readings scatter. Peptide text beside a SMILES is read from it.
Test system: DIV14
Experiment: qHTS profiling for inhibitors of Plasmodium falciparum proliferation (AID 504749); also: nearly all actives have a fitted effect of over 60% in size;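 as to activity, negative = inhibition: 0% = DMSO vehicle and full inhibition = artemisinin control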
Conditions: P. falciparum in erythrocytes, SYBR Green DNA, 72 h; series mostly up to 12.8 µM; activity, negative = inhibition: at the top concentration
Summary of the method: (§1)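 P. falciparum-infected erythrocytes (0.3% parasitemia, 2.5% hematocrit) incubated with compound 72 h at 37 C, 5% CO2. Parasite DNA detected by SYBR Green after lysis, overnight at room temperature; normalised to 0.29 uM artemisinin and DMSO.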
Potency is read from the fitted curve at half-maximal effect.

activity, negative = inhibition, inactive:
CN(C)CCCOC1C(C(O)CO)OC2OC(C)(C)O[C@@H]21 (stereo not given in full) 10.5% [at 28.7 µM]
CCC(C)C(=O)OC1CCC=C2C=CC(C)C(CCC3CC(O)CC(=O)O3)[C@@H]21 (stereo not given in full) -23.2% [at 28.7 µM]
CC(=O)OC1CCC2C3CCc4cc(O)ccc4C3CCC12C (stereo not given) -28.9% [at 28.7 µM]
CC[C@@]12CCCN3CCc4c(n(c5ccccc45)[C@](O)(C(=O)OC)C1)C32 (stereo not given in full) -23.2% [at 28.7 µM]
CN1CC(=O)N=C1N -0.0094% [at 28.7 µM]
OCC1OC([S-])[C@H](O)C(O)C1O.[Au+] (stereo not given in full) -1.57% [at 28.7 µM]
CC(C)C1CCC(C(=O)NC(Cc2ccccc2)C(=O)O)CC1 (stereo not given) 1.86% [at 28.7 µM]
CCC(CCC(C)C1CCC2C3CC=C4CC(O)CC[C@@]4(C)C3CC[C@@]12C)C(C)C (stereo not given in full) -11.4% [at 28.7 µM]
OCC1O[C@H](OC2C(CO)O[C@@](O)(CO)C2O)C(O)C(O)C1O (stereo not given in full) 5.9% [at 28.7 µM]
CC1(C)OC2CO[C@]3(COS(N)(=O)=O)OC(C)(C)OC3C2O1 (stereo not given in full) 1.4% [at 28.7 µM]
CC1(C)OC2CC(=O)OC[C@@]23C1CC(=O)[C@]1(C)C3CC[C@@]2(C)C(c3ccoc3)OC(=O)C3O[C@@]321 (stereo not given in full) -4.66% [at 28.7 µM]
COC(=O)C(Cc1ccccc1)NC(=O)C(N)CC(=O)O (stereo not drawn) (H-Asp-Phe-OMe; configuration not given here) 1.34% [at 28.7 µM]
C[C@]12C=CC(=O)C=C1CCC1C2C(O)C[C@]2(C)C1CC[C@]2(O)C(=O)CO (stereo not given in full) 2.93% [at 28.7 µM]
CC1(C)S[C@H]2C(NC(=O)[C@@H](N)c3ccc(O)cc3)C(=O)N2[C@@H]1C(=O)O (stereo not given in full) -13% [at 28.7 µM]
CC(C)=CCC[C@](C)(O)C1CC=C(C)CC1 (stereo not given in full) 4.79% [at 28.7 µM]
C[C@]1(c2ccccc2)OC(C(=O)O)=CC1=O 6.77% [at 28.7 µM]
CC(=O)N[C@H](CC(C)C)C(=O)O -21.6% [at 28.7 µM]
COc1ccc2cc(C(C)CO)ccc2c1 (stereo not given) -8.92% [at 28.7 µM]
CC1CCC(C(C)C)C(=O)C1 (stereo not given) -6.57% [at 28.7 µM]
CNC1CC(N)[C@H](O)[C@@H](O[C@@H]2OC(CO)C3OC4(OC(C(N)CO)C(O)C(O)C4O)O[C@@H]3[C@H]2O)C1O (stereo not given in full) 0.857% [at 28.7 µM]
CCCC(=O)O[C@]1(C(=O)CO)CCC2[C@@H]3CCC4=CC(=O)CC[C@]4(C)C3C(O)C[C@]21C (stereo not given in full) -13.7% [at 28.7 µM]
CC(=O)[C@]1(O)CCC2C3C=C(Cl)C4=CC(=O)C5CC5[C@@]4(C)C3CC[C@]21C (stereo not given in full) 7.05% [at 28.7 µM]
C/C1=C2N=C(/C=C3N=C(/C(C)=C4\[N-]C(C)(C5N=C1C(C)(CCC(=O)NCC(C)OP(=O)([O-])O[C@H]1C(O)C(n6cnc7cc(C)c(C)cc76)O[C@@H]1CO)C5CC(N)=O)C(C)(CC(N)=O)C4CCC(N)=O)C(C)(CC(N)=O)C\3CCC(N)=O)C(C)(C)C/2CCC(N)=O.[CH2-]C1OC(n2cnc3c(N)ncnc32)C(O)C1O.[Co] (stereo not given in full) -14.9% [at 28.7 µM]
O=C1OC(CO)C(O)C(O)C1O (stereo not given) -7.09% [at 28.7 µM]
CNC1C(OC2C(O[C@@H]3C(O)C(O)[C@@H](N=C(N)N)C(O)C3N=C(N)N)OC(C)[C@@]2(O)CO)OC(CO)C(O)C1O (stereo not given in full) -8.26% [at 28.7 µM]

Potency, active:
NC(C(=O)O)[C@@H]1CC(Cl)=NO1 (stereo not given in full) 2.39 µM
COC1C=CO[C@@]2(C)Oc3c(C)c(O)c4c(O)c(c5c(nc6cc(C)ccn65)c4c3C2=O)NC(=O)/C(C)=C\C=CC(C)C(O)[C@@H](C)C(O)C(C)[C@@H](OC(C)=O)C1C (stereo not given in full) 1.07 µM
COC1C=CO[C@@]2(C)Oc3c(C)c(O)c4c(O)c(c(C=NN5CCN(C)CC5)c(O)c4c3C2=O)NC(=O)/C(C)=C\C=CC(C)C(O)[C@@H](C)C(O)C(C)[C@H](OC(C)=O)C1C (stereo not given in full) 0.301 µM
COc1cc(C2c3cc4c(cc3C(O[C@@H]3OC5COC(c6cccs6)OC5C(O)C3O)C3COC(=O)C23)OCO4)cc(OC)c1O (stereo not given in full) 1.9 µM

Test system: DIV17
Experiment: as above
Conditions: P. falciparum in erythrocytes, SYBR Green DNA, 72 h; series mostly up to 12.8 µM; activity, negative = inhibition: at the top concentration
Summary of the method: as §1

activity, negative = inhibition, inactive:
CN(C)CCCOC1C(C(O)CO)OC2OC(C)(C)O[C@@H]21 (stereo not given in full) 5.65% [at 28.7 µM]
CCC(C)C(=O)OC1CCC=C2C=CC(C)C(CCC3CC(O)CC(=O)O3)[C@@H]21 (stereo not given in full) -13.3% [at 28.7 µM]
CC(=O)OC1CCC2C3CCc4cc(O)ccc4C3CCC12C (stereo not given) -30% [at 28.7 µM]
CN1CC(=O)N=C1N -5.9% [at 28.7 µM]
OCC1OC([S-])[C@H](O)C(O)C1O.[Au+] (stereo not given in full) -6.64% [at 28.7 µM]
CC(C)C1CCC(C(=O)NC(Cc2ccccc2)C(=O)O)CC1 (stereo not given) 5.57% [at 28.7 µM]
CCC(CCC(C)C1CCC2C3CC=C4CC(O)CC[C@@]4(C)C3CC[C@@]12C)C(C)C (stereo not given in full) -7.27% [at 28.7 µM]
C[C@]12CCC(=O)C=C1CCC1C2C(=O)C[C@]2(C)C1CC[C@]2(O)C(=O)CO (stereo not given in full) 3.76% [at 28.7 µM]
OCC1O[C@H](OC2C(CO)O[C@@](O)(CO)C2O)C(O)C(O)C1O (stereo not given in full) -1.72% [at 28.7 µM]
CC1(C)OC2CO[C@]3(COS(N)(=O)=O)OC(C)(C)OC3C2O1 (stereo not given in full) 0.648% [at 28.7 µM]
CC1(C)OC2CC(=O)OC[C@@]23C1CC(=O)[C@]1(C)C3CC[C@@]2(C)C(c3ccoc3)OC(=O)C3O[C@@]321 (stereo not given in full) -5.36% [at 28.7 µM]
COC(=O)C(Cc1ccccc1)NC(=O)C(N)CC(=O)O (stereo not drawn) (H-Asp-Phe-OMe; configuration not given here) 10.8% [at 28.7 µM]
C[C@]12C=CC(=O)C=C1CCC1C2C(O)C[C@]2(C)C1CC[C@]2(O)C(=O)CO (stereo not given in full) -1.06% [at 28.7 µM]
CC1(C)S[C@H]2C(NC(=O)[C@@H](N)c3ccc(O)cc3)C(=O)N2[C@@H]1C(=O)O (stereo not given in full) 2.53% [at 28.7 µM]
CC(C)=CCC[C@](C)(O)C1CC=C(C)CC1 (stereo not given in full) -2.7% [at 28.7 µM]
C[C@]1(c2ccccc2)OC(C(=O)O)=CC1=O -12.3% [at 28.7 µM]
CC(=O)N[C@H](CC(C)C)C(=O)O 1.02% [at 28.7 µM]
COc1ccc2cc(C(C)CO)ccc2c1 (stereo not given) 1.77% [at 28.7 µM]
CC1CCC(C(C)C)C(=O)C1 (stereo not given) -2.73% [at 28.7 µM]
CNC1CC(N)[C@H](O)[C@@H](O[C@@H]2OC(CO)C3OC4(OC(C(N)CO)C(O)C(O)C4O)O[C@@H]3[C@H]2O)C1O (stereo not given in full) 7.92% [at 28.7 µM]
CCCC(=O)O[C@]1(C(=O)CO)CCC2[C@@H]3CCC4=CC(=O)CC[C@]4(C)C3C(O)C[C@]21C (stereo not given in full) -2.43% [at 28.7 µM]
CC(=O)[C@]1(O)CCC2C3C=C(Cl)C4=CC(=O)C5CC5[C@@]4(C)C3CC[C@]21C (stereo not given in full) -1.29% [at 28.7 µM]
CC(=O)N[C@@H]1C(O)OC(CO)C(O)C1O (stereo not given in full) -5.79% [at 28.7 µM]
C/C1=C2N=C(/C=C3N=C(/C(C)=C4\[N-]C(C)(C5N=C1C(C)(CCC(=O)NCC(C)OP(=O)([O-])O[C@H]1C(O)C(n6cnc7cc(C)c(C)cc76)O[C@@H]1CO)C5CC(N)=O)C(C)(CC(N)=O)C4CCC(N)=O)C(C)(CC(N)=O)C\3CCC(N)=O)C(C)(C)C/2CCC(N)=O.[CH2-]C1OC(n2cnc3c(N)ncnc32)C(O)C1O.[Co] (stereo not given in full) -16.9% [at 28.7 µM]
O=C1OC(CO)C(O)C(O)C1O (stereo not given) 7.23% [at 28.7 µM]
CNC1C(OC2C(O[C@@H]3C(O)C(O)[C@@H](N=C(N)N)C(O)C3N=C(N)N)OC(C)[C@@]2(O)CO)OC(CO)C(O)C1O (stereo not given in full) -1.97% [at 28.7 µM]
Nc1nc2ncc(CNc3ccc(C(=O)NC(CCC(=O)O)C(=O)O)cc3)nc2c(=O)[nH]1 (stereo not given) -3.63% [at 28.7 µM]

Potency, active:
NC(C(=O)O)[C@@H]1CC(Cl)=NO1 (stereo not given in full) 3.38 µM
COC1C=CO[C@@]2(C)Oc3c(C)c(O)c4c(O)c(c5c(nc6cc(C)ccn65)c4c3C2=O)NC(=O)/C(C)=C\C=CC(C)C(O)[C@@H](C)C(O)C(C)[C@@H](OC(C)=O)C1C (stereo not given in full) 0.536 µM
COC1C=CO[C@@]2(C)Oc3c(C)c(O)c4c(O)c(c(C=NN5CCN(C)CC5)c(O)c4c3C2=O)NC(=O)/C(C)=C\C=CC(C)C(O)[C@@H](C)C(O)C(C)[C@H](OC(C)=O)C1C (stereo not given in full) 0.269 µM
COc1cc(C2c3cc4c(cc3C(O[C@@H]3OC5COC(c6cccs6)OC5C(O)C3O)C3COC(=O)C23)OCO4)cc(OC)c1O (stereo not given in full) 4.26 µM

Source: PubChem BioAssay (NCATS)
